Results: PubChem BioAssay (NCATS)
Values joined by “and” are separate entries in the source; they are usually repeats but may differ in a detail not shown here. Equal entries are not always repeated. Results filed as inconclusive are left out. Where a structure was tested more than once in an assay, its records may differ in their call. Active and inactive are the calls of the source. Unless noted, calls follow the shape of the dose curve; as a rule, active = well fitted curve in either direction with a large enough effect (not every such curve was filed as active); inconclusive = small, poorly fitted or top-dose-only effect, or another doubt; inactive = flat fitted curve, though single readings scatter. Starred links: 1 amine or outer side, 2 acyl side, 3 side chain; linkers in the order of their positions; H or OH if unused. Positions of bridges follow the written chain, without caps; N, C: chain ends. Non-standard residues stand in square brackets, D forms with d. Residues, ends and D or L forms follow the SMILES beside them. *: point of attachment. X1 = NC1=N[C@@H](O)C[C@@H]([C@@H](N[*:1])C(=O)[*:2])N1; ΔAla(Z-3-ureido) = NC(=O)N/C=C(\N)C(=O)O; β3hOrn = NCCC[C@H](N)CC(=O)*; Dap = NC[C@H](N)C(=O)O

Legend:
[1] = AP1 Signaling Pathway (AID 357);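 also: ME-180 reporter cells stimulated with EGF at its EC50 level; % is scaled to controls: 0 for no effect and ±100 for the full control effect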
In short: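 First, ME-180 AP-1-bla cells were cultured overnight at 37 °C in low-serum Opti-MEM. Next, titrated compounds with EC50 EGF were incubated 5 hours. Finally, CCF4 was added for 2.5 hours and the 460/530 nm ratio recorded.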

[2] = NFAT Signaling Pathway (AID 444); conditions: Jurkat NFAT-bla M1, carbachol, beta-lactamase ratio, 5 h; at 17.2 µM (top of the series) unless noted;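 also: carbachol stimulus at about its EC50 of 1 µM final; % is scaled to controls: 0 for no effect and ±100 for the full control effect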
In short: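 Read-out: CCF4 FRET ratio (460 nm/530 nm) after 1 h RT dye loading, used for %activity and AC50 from titration series. Cells: Jurkat NFAT-β-lactamase/M1 line, treated with compound plus 1 uM carbachol for 5 h, 37 °C.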

[3] = Stat Signaling Pathway (AID 446);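 also: ME-180 cervical cancer cells given 40 pM IL-6 alongside compound; SIE-controlled beta-lactamase reporter measured as 460/530 nm FRET emission ratio; % is scaled to controls: 0 for no effect and ±100 for the full control effect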
In short: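 Normalization used AC90 stimulation (300 pM IL-6) and AC90 inhibition (125 nM pan-JAK inhibitor at 40 pM IL-6). The underlying signal is SIE-driven beta-lactamase in ME-180 cells after 5 h IL-6 exposure with compound.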

[4] = target: Mitogen-activated protein kinase 10 (Mus musculus) (UniProt Q61831); assay: JNK3 AlphaScreen Assay (AID 530);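 also: kinase came from lysate of stimulated human HepG2 cells; signal reports phosphorylation of biotinylated GST-cJun 1-79 at Ser73 with 10 µM ATP; % is scaled to controls: 0 for no effect and ±100 for the full control effect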
In short: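 qHTS titrations with 15 min compound pre-incubation before adding ATP (10 uM final). Read-out: AlphaScreen of Ser73-phosphorylated biotin-GST-cJun using HepG2 lysate JNK3 activated by IL-1β and TNFα.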

[5] = target: 3',5'-cyclic-AMP phosphodiesterase 4B (Homo sapiens) (UniProt Q07343); assay: qHTS Assay for Inhibitors of PDE-IV (AID 607; active = well fitted activation curve with a large enough effect in the main read-out, with a control signal flat, not every such curve was filed as active; also: % of control where 0% means no effect)
In short: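 HEK293 ACTOne cells with CNG channel (1000/well), endogenous PDE4; membrane potential dye, compounds up to 22.9 uM final. Fluorescence Ex 535/Em 590; RO 20-1724 (100 uM final) as reference.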

[6] = qHTS Assay for Lipid Storage Modulators (AID 1519; calls by dose curve); conditions: Drosophila S3 cells, BODIPY lipid droplet/cell ratio, laser cytometry, cells loaded with oleic acid
In short: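 Cells seeded at 5,000 per well were treated with compounds over a concentration series and loaded with oleic acid (400 uM, as added). Lipid droplet fluorescence (488 nm excitation, 500-530 nm channel) was read by laser-scanning cytometry and normalized to 20 uM Triacsin C.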

[7] = S16 Schwann cell viability assay (CellTiter-Glo assay) (AID 624031; active = well fitted curve in the direction sought with a large enough effect; an effect the other way counts as inactive or inconclusive;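 also: cellular ATP luminescence as a viability measure; plate controls were DMSO-treated cells for no effect and cell-free wells for full effect; nearly all actives have a fitted effect of over 70% in size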)
In short: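 Native S16 rat Schwann cells, 500-750 cells/well in DMEM with 10% FBS, dosed with compound after overnight culture and incubated 24h at 37 degree Celsius/5% CO2. Viability by CellTiter-Glo luminescence; % activity normalized to no-cell wells and DMSO-treated cells.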

[8] = qHTS profiling for inhibitors of Plasmodium falciparum proliferation (AID 504749; active = well fitted curve in the direction sought with a large enough effect; an effect the other way counts as inactive or inconclusive;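 also: 0% = DMSO vehicle and full inhibition = artemisinin control; nearly all actives have a fitted effect of over 60% in size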); conditions: P. falciparum in erythrocytes, SYBR Green DNA, 72 h
In short: (§1)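 SYBR Green fluorescence of parasite DNA, read after lysis and overnight dark incubation, measured growth over 72 h in erythrocyte culture at 0.3% parasitemia and 2.5% hematocrit. Data normalised to DMSO and 0.29 uM artemisinin, with plate-drift correction.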

AS120 = assay: as above; conditions: P. falciparum in erythrocytes, SYBR Green DNA, 72 h; series mostly up to 12.8 µM
In short: as §1

C2A = assay: as above; conditions: P. falciparum in erythrocytes, SYBR Green DNA, 72 h; series mostly up to 12.8 µM
In short: as §1

CP237 = assay: as above; conditions: P. falciparum in erythrocytes, SYBR Green DNA, 72 h; series mostly up to 12.8 µM
In short: as §1

CP238 = assay: as above; conditions: P. falciparum in erythrocytes, SYBR Green DNA, 72 h; series mostly up to 12.8 µM
In short: as §1

CP252 = assay: as above; conditions: P. falciparum in erythrocytes, SYBR Green DNA, 72 h; series mostly up to 12.8 µM
In short: as §1

FAB9 = assay: as above; conditions: P. falciparum in erythrocytes, SYBR Green DNA, 72 h; series mostly up to 12.8 µM
In short: as §1

HB3 = assay: as above; conditions: P. falciparum in erythrocytes, SYBR Green DNA, 72 h; series mostly up to 12.8 µM
In short: as §1

JCK = assay: as above; conditions: P. falciparum in erythrocytes, SYBR Green DNA, 72 h; series mostly up to 12.8 µM
In short: as §1

PAD = assay: as above; conditions: P. falciparum in erythrocytes, SYBR Green DNA, 72 h; series mostly up to 12.8 µM
In short: as §1

[9] = target: Glucocorticoid receptor (Homo sapiens) (UniProt P04150); assay: GR-GFP Redistribution (AID 450;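 active = compounds whose dose series gives a full or clear partial fitted curve of increased nuclear translocation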; also: potency is read from the fitted curve at half-maximal effect); conditions: U2OS GR-GFP nuclear translocation, laser cytometry, 2 h
[10] = target: Glucocorticoid receptor (Homo sapiens) (UniProt P04150); assay: GR-EFC Redistribution (AID 451; calls by dose curve; also: potency is read from the fitted curve at half-maximal effect); conditions: CHO-K1 GR-EFC translocation, beta-gal luminescence, 2 h
In short: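 Translocation of GR-ED fusion to nuclear EA restores b-gal, read by luminescence after 1 h room-temperature detection. Engineered CHO-K1 biosensor cells, 1,000/well, exposed 2 h at 37 C to titrations up to 46 uM final.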

[11] = target: Ubiquitin carboxyl-terminal hydrolase 1 (Homo sapiens) (UniProt O94782); assay: Inhibitors of USP1/UAF1: Pilot qHTS (AID 504865; active = well fitted curve in the direction sought with a large enough effect; an effect the other way counts as inactive or inconclusive; also: nearly all actives have a fitted effect of over 35% in size; also: potency is read from the fitted curve at half-maximal effect)
In short: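 USP1/UAF1 complex (1nM) preincubated with compound 15 min at room temperature, then Ub-Rho substrate (150nM final) added. Fluorescence read kinetically at 480/540 nm, 6 reads every 60 seconds. Buffer: 50mM HEPES pH 7.8, 0.5mM EDTA, 0.1 mg/ml BSA, 1mM TCEP, 0.01% Tween-20.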

[12] = measured here: cell count channel max response
[13] = measured here: lipid channel max response
[14] = at 12.8 µM (top of the series), parasite line A
[15] = at 12.8 µM (top of the series), parasite line B

Sequence of Ubiquitin carboxyl-terminal hydrolase 1 (Homo sapiens) (O94782 whole entry, looked up): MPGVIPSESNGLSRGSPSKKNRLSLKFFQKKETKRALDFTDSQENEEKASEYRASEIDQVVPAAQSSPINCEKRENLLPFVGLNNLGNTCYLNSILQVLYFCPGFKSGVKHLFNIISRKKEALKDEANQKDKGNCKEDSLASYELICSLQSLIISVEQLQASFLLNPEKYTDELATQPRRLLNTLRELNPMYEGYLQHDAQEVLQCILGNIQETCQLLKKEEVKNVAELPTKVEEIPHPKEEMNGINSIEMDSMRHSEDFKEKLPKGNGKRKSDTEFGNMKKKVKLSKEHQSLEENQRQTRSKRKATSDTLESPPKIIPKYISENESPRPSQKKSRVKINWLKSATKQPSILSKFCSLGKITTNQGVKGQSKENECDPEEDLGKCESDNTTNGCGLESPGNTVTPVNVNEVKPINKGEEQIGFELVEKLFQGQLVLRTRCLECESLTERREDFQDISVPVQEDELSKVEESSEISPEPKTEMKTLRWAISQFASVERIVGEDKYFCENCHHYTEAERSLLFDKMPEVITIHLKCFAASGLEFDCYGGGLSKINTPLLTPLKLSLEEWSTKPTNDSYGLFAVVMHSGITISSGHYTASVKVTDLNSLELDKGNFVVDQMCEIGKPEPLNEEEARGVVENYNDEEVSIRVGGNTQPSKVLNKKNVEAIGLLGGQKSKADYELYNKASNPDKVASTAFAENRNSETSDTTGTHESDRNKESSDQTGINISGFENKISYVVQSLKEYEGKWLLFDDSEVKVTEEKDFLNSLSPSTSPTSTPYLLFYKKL
Sequence of Glucocorticoid receptor (Homo sapiens) (P04150 whole entry, looked up, the tested form may be a part): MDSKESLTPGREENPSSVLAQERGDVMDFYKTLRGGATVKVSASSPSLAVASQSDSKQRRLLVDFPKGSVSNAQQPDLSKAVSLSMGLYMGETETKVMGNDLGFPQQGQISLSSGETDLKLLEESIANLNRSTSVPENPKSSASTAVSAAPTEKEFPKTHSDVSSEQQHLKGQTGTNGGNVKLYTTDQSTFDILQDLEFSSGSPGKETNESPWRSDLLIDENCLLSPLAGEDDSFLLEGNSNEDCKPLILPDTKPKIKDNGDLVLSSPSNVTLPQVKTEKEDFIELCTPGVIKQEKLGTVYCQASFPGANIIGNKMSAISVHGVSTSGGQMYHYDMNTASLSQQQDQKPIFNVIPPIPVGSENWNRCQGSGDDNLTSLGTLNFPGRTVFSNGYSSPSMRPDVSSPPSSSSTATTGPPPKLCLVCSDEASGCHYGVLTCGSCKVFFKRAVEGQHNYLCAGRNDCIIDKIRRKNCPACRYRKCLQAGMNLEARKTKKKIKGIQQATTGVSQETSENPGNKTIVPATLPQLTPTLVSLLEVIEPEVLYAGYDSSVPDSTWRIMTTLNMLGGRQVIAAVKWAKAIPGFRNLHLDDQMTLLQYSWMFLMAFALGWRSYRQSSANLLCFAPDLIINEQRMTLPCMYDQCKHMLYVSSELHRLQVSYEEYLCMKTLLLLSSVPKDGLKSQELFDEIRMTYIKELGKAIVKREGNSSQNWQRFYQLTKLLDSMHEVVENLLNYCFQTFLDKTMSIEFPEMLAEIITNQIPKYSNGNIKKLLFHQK
Sequence of 3',5'-cyclic-AMP phosphodiesterase 4B (Homo sapiens) (Q07343 whole entry, looked up): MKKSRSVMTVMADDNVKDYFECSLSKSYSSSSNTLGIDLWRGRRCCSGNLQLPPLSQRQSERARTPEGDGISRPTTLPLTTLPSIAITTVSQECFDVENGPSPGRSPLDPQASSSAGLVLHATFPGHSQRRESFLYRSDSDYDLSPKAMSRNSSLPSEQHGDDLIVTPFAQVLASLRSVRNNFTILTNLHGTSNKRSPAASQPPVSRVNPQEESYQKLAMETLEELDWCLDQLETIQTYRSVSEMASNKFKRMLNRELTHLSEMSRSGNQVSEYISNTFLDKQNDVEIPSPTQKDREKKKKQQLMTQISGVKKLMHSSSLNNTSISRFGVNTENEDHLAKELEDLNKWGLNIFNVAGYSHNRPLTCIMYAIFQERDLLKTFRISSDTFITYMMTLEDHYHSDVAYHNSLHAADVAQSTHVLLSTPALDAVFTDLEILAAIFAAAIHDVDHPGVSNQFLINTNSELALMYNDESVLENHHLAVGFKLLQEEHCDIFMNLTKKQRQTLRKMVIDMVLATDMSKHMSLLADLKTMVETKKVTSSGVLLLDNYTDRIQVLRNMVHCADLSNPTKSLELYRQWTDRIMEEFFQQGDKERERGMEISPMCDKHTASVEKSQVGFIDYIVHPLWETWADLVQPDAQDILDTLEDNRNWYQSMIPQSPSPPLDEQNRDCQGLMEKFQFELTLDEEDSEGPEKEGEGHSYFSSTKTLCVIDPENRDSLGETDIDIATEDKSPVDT

CCN[C@@H]1C[C@H](N)[C@H](O[C@H]2OC(CN)=CC[C@H]2N)[C@@H](O)[C@H]1O[C@H]1OC[C@@](C)(O)[C@@H](NC)[C@@H]1O
-6.32%: max response [6, 12]
-1.8%: max response [6, 13]
inactive: outcome [1] | activity change, negative = inhibition [2] -14.4% | outcome [3] | Potency [4] | outcome [5] | activity change, negative = inhibition ([6]; at 25.7 µM (top of the series)) -1.78% | outcome [7] | activity, negative = inhibition ([8]; at 28.7 µM (top of the series), parasite line A) 6.1% | activity, negative = inhibition ([8]; at 28.7 µM (top of the series), parasite line B) 14.9% | Potency (AS120) | Potency (C2A) | Potency (CP237) | Potency (CP238) | Potency (CP252) | Potency (FAB9) | Potency (HB3) | Potency (JCK) | Potency (PAD)

CN[C@]1(C)[C@H]2CC[C@@H](C2)C1(C)C
-12.2%: max response [6, 12]
inactive: outcome [1] | activity change, negative = inhibition [2] -19.7% | outcome [3] | Potency [9] > 20.6 µM | Potency [10] > 20.6 µM | Potency [4] | outcome [5] | activity change, negative = inhibition ([6]; at 25.7 µM (top of the series)) -3.7%
-14.5%: max response [6, 13]

CC(C)(CO)[C@H](O)C(=O)NCCC(=O)O
inactive: outcome [1] | activity change, negative = inhibition [2] 8.26% | outcome [3] | Potency [4] | outcome [5] | activity change, negative = inhibition ([6]; at 25.7 µM (top of the series)) -0.81%
7.75%: max response [6, 12]
6.98%: max response [6, 13]

COC(=O)[C@@H]1[C@@H]2C[C@H]3c4[nH]c5cc(OC)ccc5c4CCN3C[C@@H]2C[C@H](OC(=O)c2cc(OC)c(OC)c(OC)c2)[C@H]1OC
-12.8%: max response [6, 13]
inactive: outcome [1] | activity change, negative = inhibition [2] -10.5% | outcome [3] | Potency [9] > 20.6 µM | Potency [10] > 20.6 µM | Potency [4] | outcome [5] | activity change, negative = inhibition ([6]; at 25.7 µM (top of the series)) -6.07%
-5.3%: max response [6, 12]

Fc1ccc(Nc2nc(-c3cccnc3)nc3ccccc23)cc1
0.257%: max response [6, 13]
-6.31%: max response [6, 12]
active: Potency [11] 39.8 µM
inactive: outcome [1] | activity change, negative = inhibition [2] -9.74% [at 7.69 µM] | outcome [3] | Potency [9] > 46 µM | Potency [10] > 46 µM | Potency [4] | activity change, negative = inhibition ([6]; at 57.5 µM (top of the series)) 7.7%

CNC[C@H](O)[C@H](O)[C@H](O)[C@H](O)CO
-14.3%: max response [6, 13]
-11%: max response [6, 12]
inactive: outcome [1] | activity change, negative = inhibition [2] 3.99% | outcome [3] | Potency [4] | outcome [5] | activity change, negative = inhibition ([6]; at 25.7 µM (top of the series)) -1.7% | Potency [11]

CC(=O)/C(C)=N\O
inactive: outcome [1] | activity change, negative = inhibition [2] 4.19% [at 38 µM] | outcome [3] | Potency [10] > 46 µM | outcome [5] | activity change, negative = inhibition ([6]; at 57.5 µM (top of the series)) -1.01% | Potency [11]
-2.91%: max response [6, 12]
7.38 µM (active) and > 46 µM (inactive): Potency [9]
-2.64%: max response [6, 13]

C[C@H](O)Cn1cnc2c1c(=O)n(C)c(=O)n2C
-3.77%: max response [6, 13]
-2.3%: max response [6, 12]
inactive: outcome [1] | activity change, negative = inhibition [2] 18.8% | outcome [3] | Potency [4] | outcome [5] | activity change, negative = inhibition ([6]; at 25.7 µM (top of the series)) 0.562% | Potency [11] | outcome [7] | activity, negative = inhibition [8, 14] 7.57% | activity, negative = inhibition [8, 15] -0.935% | Potency (AS120) | Potency (C2A) | Potency (CP237) | Potency (CP238) | Potency (CP252) | Potency (FAB9) | Potency (HB3) | Potency (JCK) | Potency (PAD)

N[C@H](Cc1cc(I)c(Oc2ccc(O)c(I)c2)c(I)c1)C(=O)O
3.42%: max response [6, 13]
8.52%: max response [6, 12]
inactive: outcome [1] | activity change, negative = inhibition [2] -4.32% | outcome [3] | Potency [9] > 20.6 µM | Potency [10] > 20.6 µM | Potency [4] | outcome [5] | activity change, negative = inhibition ([6]; at 25.7 µM (top of the series)) -1.62%

CC[C@]1(c2ccccc2)NC(=O)N(C)C1=O
inactive: outcome [1] | activity change, negative = inhibition [2] -14.9% | outcome [3] | Potency [4] | outcome [5] | activity change, negative = inhibition ([6]; at 25.7 µM (top of the series)) 0.43% | Potency [11]
11.1%: max response [6, 12]
11.3%: max response [6, 13]

COc1c(O[C@H]2O[C@@H](CO)[C@@H](O)[C@@H](O)[C@@H]2O)cc2c(c1OC)-c1ccc(SC)c(=O)cc1[C@H](NC(C)=O)CC2
3.12%: max response [6, 12]
inactive: outcome [1] | activity change, negative = inhibition [2] 5.96% | outcome [3] | Potency [4] | outcome [5] | activity change, negative = inhibition ([6]; at 25.7 µM (top of the series)) -1.68% | Potency [11] | outcome [7] | activity, negative = inhibition [8, 14] 5.35% | activity, negative = inhibition [8, 15] 4.25% | Potency (AS120) | Potency (C2A) | Potency (CP237) | Potency (CP238) | Potency (CP252) | Potency (FAB9) | Potency (HB3) | Potency (JCK) | Potency (PAD)
2.91%: max response [6, 13]

C=N[C@H](C(=O)N[C@@H]1C(=O)N2[C@@H]1SC(C)(C)[C@@H]2C(=O)O)c1ccccc1
-4.08%: max response [6, 13]
inactive: outcome [1] | activity change, negative = inhibition [2] -0.342% | outcome [3] | Potency [4] | outcome [5] | activity change, negative = inhibition ([6]; at 25.7 µM (top of the series)) -2.09% | Potency [11]
-2.49%: max response [6, 12]

NCCC[C@H](N)CC(=O)N[C@H]1CNC(=O)[C@@H]([C@@H]2C[C@H](O)N=C(N)N2)NC(=O)/C(=C/NC(N)=O)NC(=O)[C@@H](CO)NC(=O)[C@@H](CO)NC1=O (β3hOrn-[Dap][dS][dS][ΔAla(Z-3-ureido)][X1]; lactam 1-C)
-7.09%: max response [6, 12]
inactive: outcome [1] | activity change, negative = inhibition [2] -11.1% | outcome [3] | outcome [5] | activity change, negative = inhibition ([6]; at 25.7 µM (top of the series)) 0.925% | Potency [11]
-7.39%: max response [6, 13]
